The record followed here is PubChem BioAssay (EPA / NIEHS).

Several values for one entry are separate records, joined by “and”; a condition that tells them apart may be missing. Identical values can stand only once. Results filed as inconclusive are left out. Activity calls are given as the source filed them. How the source made its calls: active means hit-call score of the fitted dose curve at least 0.9, where 1 is the maximum; inconclusive means response in the unintended direction; inactive means score below 0.9.

Assay [1] in a line: ATG_M_06_XSP2: Attagene TRANS-FACTORIAL Multi-Species (XSP2) HepG2 Assay for M06 Transcription Factor (Internal Marker) (AID 2283811).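 Further: hits are increases in signal above the DMSO baseline.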 Put shortly: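 Readout: fluorescent reporter-mRNA peaks by capillary electrophoresis after RT-PCR and HpaI digest, scored upward relative to DMSO. Transfected HepG2, 24 h chemical exposure, with 3 nM 6-alpha-fluorotestosterone and 1.5 nM norgestrel added.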

For assay [2], the system named is turtle Estrogen Receptor (ERa), gene 101933533. The assay is described as follows: ATG_trERa_XSP2: Attagene TRANS-FACTORIAL Multi-Species (XSP2) HepG2 Assay for turtle Estrogen Receptor (ERa) (AID 2283812).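 Further: actives raise reporter signal above DMSO so AC50 reflects agonist activity.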 The method, boiled down:
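Readout is reporter mRNA quantified by RT-PCR with capillary electrophoresis after 24 h compound exposure, increase relative to DMSO. Uses transiently transfected human HepG2 liver cells carrying a chimeric turtle ERa-Gal4 receptor driving GAL4-UAS reporters.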

The target of assay [3] is Estrogen receptor beta (Homo sapiens) (UniProt Q92731). The assay is described as follows: ATG_hERb_XSP2: Attagene TRANS-FACTORIAL Multi-Species (XSP2) HepG2 Assay for human Estrogen Receptor (ERb) (AID 2283813).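 Further: actives raise reporter mRNA above DMSO so AC50 reflects agonist induction.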 The method, boiled down:
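Transient TRANS reporter system in HepG2: after 24 h of chemical, RNA is reverse-transcribed, reporter cDNA amplified, FAM-labelled and sized by capillary electrophoresis. Induction of the human ERb-Gal4 reporter is measured relative to DMSO.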

Assay [4] addresses GAL4 Transcription Factor (Internal Marker), GAL4 (gene 855828) (UniProt P04386). The assay is described as follows: ATG_GAL4_XSP2: Attagene TRANS-FACTORIAL Multi-Species (XSP2) HepG2 Assay for GAL4 Transcription Factor (Internal Marker) (AID 2283814).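 Further: GAL4 reporter mRNA background control in MRTU transfected cells not a receptor target.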 Put shortly: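 Background-control readout: gain-of-signal fitted against DMSO. After 24 h exposure of transfected HepG2 (MRTU, GAL4-UAS reporters; 3 nM 6-alpha-fluorotestosterone, 1.5 nM norgestrel present), transcripts quantified by RT-PCR and capillary electrophoresis fluorescence.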

Assay [5] deals with zebrafish Estrogen Receptor (ER1), esr1 (gene 259252) (UniProt P57717). The assay is described as follows: ATG_zfER1_XSP2: Attagene TRANS-FACTORIAL Multi-Species (XSP2) HepG2 Assay for zebrafish Estrogen Receptor (ER1) (AID 2283816). Put shortly: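 After 24 h compound exposure, RNA from transfected HepG2 cells was reverse-transcribed and reporter transcripts resolved by capillary electrophoresis. The TRANS format reads exogenous zebrafish ER1-Gal4 chimera activity on GAL4-UAS elements; gain of signal against DMSO.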

The target of assay [6] is chicken Estrogen Receptor (ERa), ESR1 (gene 396099) (UniProt P06212). The assay is described as follows: ATG_chERa_XSP2: Attagene TRANS-FACTORIAL Multi-Species (XSP2) HepG2 Assay for chicken Estrogen Receptor (ERa) (AID 2283817).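 Further: actives raise reporter signal above DMSO so AC50 reflects ER activation.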 Put shortly: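 Readout: fluorescent reporter-transcript fragments resolved by capillary electrophoresis after RT-PCR and HpaI cut. Chicken ERa-Gal4 fusion in transiently transfected HepG2, dosed for 24 h; activity taken as increase over DMSO baseline.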

Assay [7] has as its system zebrafish Estrogen Receptor (ER2a), gene 317734. Briefly: ATG_zfER2a_XSP2: Attagene TRANS-FACTORIAL Multi-Species (XSP2) HepG2 Assay for zebrafish Estrogen Receptor (ER2a) (AID 2283818).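 Further: hits raise reporter mRNA so AC50 reflects activation of zebrafish ER2a.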 Put shortly:
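Multiplexed trans-reporter readout: RT-PCR then capillary electrophoresis of reporter transcripts after 24 h compound treatment. Human HepG2 carries transfected zebrafish ER2a-Gal4 chimera; 3 nM 6-alpha-fluorotestosterone plus 1.5 nM norgestrel present. Induction scored against DMSO.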

The subject of assay [8] is frog Estrogen Receptor (ER), gene 398734. Briefly: ATG_frER1_XSP2: Attagene TRANS-FACTORIAL Multi-Species (XSP2) HepG2 Assay for frog Estrogen Receptor (ER) (AID 2283821).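 Further: hits raise reporter mRNA above DMSO baseline so potency means agonist or activator.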 The method, boiled down: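 Reporter mRNA induction, detected as fluorescence after RT-PCR and capillary electrophoresis, is the endpoint; activity is fitted upward against DMSO. Cells are human liver HepG2 carrying transfected NR-Gal4 chimeras with GAL4-UAS-driven reporters, harvested 24 h post-dosing.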

The test system of assay [9] is zebrafish Estrogen Receptor (ER2b), gene 317733. The assay is described as follows: ATG_zfER2b_XSP2: Attagene TRANS-FACTORIAL Multi-Species (XSP2) HepG2 Assay for zebrafish Estrogen Receptor (ER2b) (AID 2283823).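 Further: fitted upward as reporter gain over DMSO so potency reflects activation.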 Put shortly: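 Transfect HepG2 with GAL4-UAS reporter constructs; dose chemicals, 24 h; isolate RNA, RT-PCR, FAM-label, HpaI digest; capillary electrophoresis. Gain-of-signal vs DMSO.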

Assay [10] has as its system zebrafish Androgen Receptor (AR), gene 100005148. The assay is described as follows: ATG_zfAR_XSP2: Attagene TRANS-FACTORIAL Multi-Species (XSP2) HepG2 Assay for zebrafish Androgen Receptor (AR) (AID 2283825).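 Further: hits raise reporter mRNA above DMSO so AC50 reflects agonist-type gain.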 Put shortly:
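After 24 h compound exposure in medium with 3 nM 6-alpha-fluorotestosterone plus 1.5 nM norgestrel, HepG2 cells carrying zebrafish AR–GAL4 reporter constructs were assessed for reporter mRNA gain by RT-PCR and capillary electrophoresis.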

For assay [11], the target named is Estrogen receptor (Homo sapiens) (UniProt P03372). Briefly: ATG_hERa_XSP2: Attagene TRANS-FACTORIAL Multi-Species (XSP2) HepG2 Assay for human Estrogen Receptor (ERa) (AID 2283827). Put shortly: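 Trans-activation of exogenous human ERa-Gal4 chimera read in HepG2 as reporter transcript after 24 h exposure; medium included 3 nM 6-alpha-fluorotestosterone and 1.5 nM norgestrel. Quantified by RT-PCR with capillary electrophoresis, positive-direction fitting against DMSO.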

Assay [12] deals with frog Estrogen Receptor (ER2), gene 100174814. Briefly: ATG_frER2_XSP2: Attagene TRANS-FACTORIAL Multi-Species (XSP2) HepG2 Assay for frog Estrogen Receptor (ER2) (AID 2283828). Put shortly: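 Cells were transfected with reporter constructs under GAL4-UAS control, dosed with chemicals for 24 h, then lysed for RNA; the frog ER2-driven reporter mRNA was quantified by capillary electrophoresis of labeled PCR fragments, with activity fitted upward from DMSO.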

For assay [13], the target named is Peroxisome proliferator-activated receptor gamma (Homo sapiens) (UniProt P37231). The assay is described as follows: ATG_hPPARg_XSP2: Attagene TRANS-FACTORIAL Multi-Species (XSP2) HepG2 Assay for human Peroxisome Proliferator-activated Receptor gamma (PPARg) (AID 2283829).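 Further: actives raise reporter mRNA above DMSO so AC50 reflects PPARg activation.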 The method, boiled down:
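Transient MRTU transfection, HepG2; TRANS format (exogenous NR-Gal4 chimeras). 24 h chemical exposure with 3 nM 6-alpha-fluorotestosterone and 1.5 nM norgestrel present. Readout: reporter mRNA via RT-PCR/CE fluorescence, up-direction vs DMSO.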

In assay [14] the target is mouse Peroxisome Proliferator-activated Receptor gamma (PPARg), Pparg (gene 19016) (UniProt P37238). Briefly: ATG_mPPARg_XSP2: Attagene TRANS-FACTORIAL Multi-Species (XSP2) HepG2 Assay for mouse Peroxisome Proliferator-activated Receptor gamma (PPARg) (AID 2283830).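 Further: hits are gains in reporter mRNA above DMSO so AC50 marks activation.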 The method, boiled down:
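Multiplexed TRANS reporter readout: after 24 h chemical exposure of transfected HepG2 cells (with 3 nM 6-alpha-fluorotestosterone, 1.5 nM norgestrel present), RNA reverse-transcribed, amplified, 6-FAM-labelled and resolved by capillary electrophoresis; mouse PPARg-Gal4 induction scored against DMSO.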

In assay [15] the test system is turtle Androgen Receptor (AR), gene 101947425. Briefly: ATG_trAR_XSP2: Attagene TRANS-FACTORIAL Multi-Species (XSP2) HepG2 Assay for turtle Androgen Receptor (AR) (AID 2283815).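 Further: potency for gain of reporter signal meaning activation above DMSO baseline.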 The method, boiled down: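 Reporter transcripts were quantified via RT-PCR and capillary electrophoresis and fitted upward against DMSO. Transiently transfected human HepG2 cells carrying NR-Gal4 chimeras were exposed 24 h, with 3 nM 6-alpha-fluorotestosterone plus 1.5 nM norgestrel added.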

Assay [16] deals with chicken Androgen Receptor (AR), gene 422165. The assay is described as follows: ATG_chAR_XSP2: Attagene TRANS-FACTORIAL Multi-Species (XSP2) HepG2 Assay for chicken Androgen Receptor (AR) (AID 2283819).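 Further: hits raise reporter mRNA above DMSO so potency is for activation.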 The method, boiled down:
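Readout is reporter mRNA induction via RT-PCR/capillary electrophoresis after 24 h chemical exposure, positive direction relative to DMSO. Transiently transfected HepG2 express chimeric chicken AR–GAL4; AR stimulated by 3 nM 6-alpha-fluorotestosterone and 1.5 nM norgestrel.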

Assay [17] relates to frog Androgen Receptor (AR), gene 399456. Briefly: ATG_frAR_XSP2: Attagene TRANS-FACTORIAL Multi-Species (XSP2) HepG2 Assay for frog Androgen Receptor (AR) (AID 2283824).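 Further: reporter mRNA from GAL4-UAS units driven by Xenopus AR-Gal4 chimera; actives raise reporter signal above DMSO so AC50 reflects agonist-like induction.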 The method, boiled down: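 Reporter transcript induction, read by RT-PCR with fluorescent capillary electrophoresis, in human liver HepG2 cells carrying an exogenous Xenopus AR-Gal4 fusion and GAL4-driven reporters; chemical exposure 24 hours, activity scored upward against DMSO controls.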

Sequence of zebrafish Estrogen Receptor (ER1), esr1 (gene 259252) (P57717 whole entry, looked up, the tested form may be a part): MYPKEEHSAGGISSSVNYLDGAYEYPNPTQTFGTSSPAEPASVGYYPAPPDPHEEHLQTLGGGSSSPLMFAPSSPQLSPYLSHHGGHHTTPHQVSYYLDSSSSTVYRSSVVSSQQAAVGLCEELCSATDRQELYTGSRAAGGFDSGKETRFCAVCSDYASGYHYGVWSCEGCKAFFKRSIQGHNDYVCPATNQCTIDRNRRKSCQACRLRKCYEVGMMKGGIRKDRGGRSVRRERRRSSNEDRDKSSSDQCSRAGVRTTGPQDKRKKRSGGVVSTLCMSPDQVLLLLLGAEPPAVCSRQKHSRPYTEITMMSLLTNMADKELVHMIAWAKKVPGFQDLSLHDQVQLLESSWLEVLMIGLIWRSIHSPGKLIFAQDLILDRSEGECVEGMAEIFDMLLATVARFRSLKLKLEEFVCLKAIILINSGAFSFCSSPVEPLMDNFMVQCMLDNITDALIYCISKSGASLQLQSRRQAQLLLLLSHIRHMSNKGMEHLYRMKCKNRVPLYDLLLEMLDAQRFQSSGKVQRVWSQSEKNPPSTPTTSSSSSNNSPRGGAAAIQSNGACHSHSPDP
Sequence of Peroxisome proliferator-activated receptor gamma (Homo sapiens) (P37231 whole entry, looked up, the tested form may be a part): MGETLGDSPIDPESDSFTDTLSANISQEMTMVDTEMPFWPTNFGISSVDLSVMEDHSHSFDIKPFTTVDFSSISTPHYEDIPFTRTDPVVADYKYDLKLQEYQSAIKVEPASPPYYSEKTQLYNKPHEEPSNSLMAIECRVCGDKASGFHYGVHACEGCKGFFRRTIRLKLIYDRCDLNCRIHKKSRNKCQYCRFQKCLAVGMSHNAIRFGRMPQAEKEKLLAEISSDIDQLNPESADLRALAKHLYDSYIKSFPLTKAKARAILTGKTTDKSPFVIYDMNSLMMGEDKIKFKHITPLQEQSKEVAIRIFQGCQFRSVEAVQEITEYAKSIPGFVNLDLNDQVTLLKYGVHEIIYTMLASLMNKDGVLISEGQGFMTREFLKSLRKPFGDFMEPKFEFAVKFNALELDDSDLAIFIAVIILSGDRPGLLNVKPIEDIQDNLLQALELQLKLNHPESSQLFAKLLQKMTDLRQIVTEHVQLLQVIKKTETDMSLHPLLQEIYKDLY
Sequence of chicken Estrogen Receptor (ERa), ESR1 (gene 396099) (P06212 whole entry, looked up, the tested form may be a part): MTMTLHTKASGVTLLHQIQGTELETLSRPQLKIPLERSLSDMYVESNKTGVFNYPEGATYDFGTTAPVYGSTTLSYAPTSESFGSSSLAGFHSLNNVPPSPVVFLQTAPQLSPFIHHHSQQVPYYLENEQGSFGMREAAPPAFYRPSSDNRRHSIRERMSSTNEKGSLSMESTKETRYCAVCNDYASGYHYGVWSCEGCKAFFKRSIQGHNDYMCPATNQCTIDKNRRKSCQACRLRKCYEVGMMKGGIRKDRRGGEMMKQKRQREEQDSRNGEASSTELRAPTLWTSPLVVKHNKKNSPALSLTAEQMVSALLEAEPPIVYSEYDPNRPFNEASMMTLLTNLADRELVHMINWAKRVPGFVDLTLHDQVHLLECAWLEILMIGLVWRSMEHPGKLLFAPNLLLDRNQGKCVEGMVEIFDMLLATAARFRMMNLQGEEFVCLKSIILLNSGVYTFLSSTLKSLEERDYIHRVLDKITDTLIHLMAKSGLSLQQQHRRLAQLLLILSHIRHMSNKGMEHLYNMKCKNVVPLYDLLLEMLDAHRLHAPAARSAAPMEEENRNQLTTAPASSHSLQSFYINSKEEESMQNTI
Sequence of Estrogen receptor beta (Homo sapiens) (Q92731 whole entry, looked up, the tested form may be a part): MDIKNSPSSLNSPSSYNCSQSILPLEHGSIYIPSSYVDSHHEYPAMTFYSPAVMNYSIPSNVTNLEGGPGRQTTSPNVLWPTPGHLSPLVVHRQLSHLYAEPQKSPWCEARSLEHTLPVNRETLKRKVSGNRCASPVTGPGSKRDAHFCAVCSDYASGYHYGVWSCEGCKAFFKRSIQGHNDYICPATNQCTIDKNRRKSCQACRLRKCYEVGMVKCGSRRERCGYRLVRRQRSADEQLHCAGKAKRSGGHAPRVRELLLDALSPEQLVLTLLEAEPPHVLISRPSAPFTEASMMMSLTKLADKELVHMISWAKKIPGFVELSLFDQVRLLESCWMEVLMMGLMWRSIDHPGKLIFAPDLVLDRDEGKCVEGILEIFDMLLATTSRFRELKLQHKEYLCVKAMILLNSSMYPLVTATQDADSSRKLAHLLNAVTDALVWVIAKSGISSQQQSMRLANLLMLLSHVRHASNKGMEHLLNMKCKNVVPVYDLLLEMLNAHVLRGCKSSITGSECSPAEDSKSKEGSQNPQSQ
Sequence of mouse Peroxisome Proliferator-activated Receptor gamma (PPARg), Pparg (gene 19016) (P37238 whole entry, looked up, the tested form may be a part): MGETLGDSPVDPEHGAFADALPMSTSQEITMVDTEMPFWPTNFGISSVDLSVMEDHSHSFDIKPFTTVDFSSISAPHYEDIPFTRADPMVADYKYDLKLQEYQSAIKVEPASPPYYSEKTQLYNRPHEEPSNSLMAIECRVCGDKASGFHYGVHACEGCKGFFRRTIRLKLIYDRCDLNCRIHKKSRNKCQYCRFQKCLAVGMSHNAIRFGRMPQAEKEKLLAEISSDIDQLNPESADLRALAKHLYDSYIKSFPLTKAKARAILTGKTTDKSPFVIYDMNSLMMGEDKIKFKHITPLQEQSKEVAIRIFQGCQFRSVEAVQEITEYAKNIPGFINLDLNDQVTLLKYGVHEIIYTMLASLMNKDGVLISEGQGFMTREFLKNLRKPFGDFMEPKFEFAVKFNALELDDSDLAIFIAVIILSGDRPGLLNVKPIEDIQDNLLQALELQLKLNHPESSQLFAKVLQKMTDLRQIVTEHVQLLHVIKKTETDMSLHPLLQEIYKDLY
Sequence of Estrogen receptor (Homo sapiens) (P03372 whole entry, looked up, the tested form may be a part): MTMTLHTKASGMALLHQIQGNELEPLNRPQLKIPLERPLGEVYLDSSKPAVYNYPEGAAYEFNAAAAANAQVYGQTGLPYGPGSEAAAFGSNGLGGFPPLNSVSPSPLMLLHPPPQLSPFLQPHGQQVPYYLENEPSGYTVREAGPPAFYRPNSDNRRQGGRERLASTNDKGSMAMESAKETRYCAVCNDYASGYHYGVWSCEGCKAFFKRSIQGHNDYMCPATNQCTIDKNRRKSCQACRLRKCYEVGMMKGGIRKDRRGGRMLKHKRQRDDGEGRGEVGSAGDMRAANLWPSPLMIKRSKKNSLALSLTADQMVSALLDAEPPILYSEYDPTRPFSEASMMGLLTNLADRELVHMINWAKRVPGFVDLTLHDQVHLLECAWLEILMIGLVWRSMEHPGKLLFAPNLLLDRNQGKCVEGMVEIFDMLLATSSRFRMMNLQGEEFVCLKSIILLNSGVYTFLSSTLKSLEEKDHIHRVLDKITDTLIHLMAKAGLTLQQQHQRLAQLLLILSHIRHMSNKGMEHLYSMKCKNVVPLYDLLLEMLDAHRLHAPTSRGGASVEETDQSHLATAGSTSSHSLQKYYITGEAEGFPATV
Sequence of GAL4 Transcription Factor (Internal Marker), GAL4 (gene 855828) (P04386 whole entry, looked up, the tested form may be a part): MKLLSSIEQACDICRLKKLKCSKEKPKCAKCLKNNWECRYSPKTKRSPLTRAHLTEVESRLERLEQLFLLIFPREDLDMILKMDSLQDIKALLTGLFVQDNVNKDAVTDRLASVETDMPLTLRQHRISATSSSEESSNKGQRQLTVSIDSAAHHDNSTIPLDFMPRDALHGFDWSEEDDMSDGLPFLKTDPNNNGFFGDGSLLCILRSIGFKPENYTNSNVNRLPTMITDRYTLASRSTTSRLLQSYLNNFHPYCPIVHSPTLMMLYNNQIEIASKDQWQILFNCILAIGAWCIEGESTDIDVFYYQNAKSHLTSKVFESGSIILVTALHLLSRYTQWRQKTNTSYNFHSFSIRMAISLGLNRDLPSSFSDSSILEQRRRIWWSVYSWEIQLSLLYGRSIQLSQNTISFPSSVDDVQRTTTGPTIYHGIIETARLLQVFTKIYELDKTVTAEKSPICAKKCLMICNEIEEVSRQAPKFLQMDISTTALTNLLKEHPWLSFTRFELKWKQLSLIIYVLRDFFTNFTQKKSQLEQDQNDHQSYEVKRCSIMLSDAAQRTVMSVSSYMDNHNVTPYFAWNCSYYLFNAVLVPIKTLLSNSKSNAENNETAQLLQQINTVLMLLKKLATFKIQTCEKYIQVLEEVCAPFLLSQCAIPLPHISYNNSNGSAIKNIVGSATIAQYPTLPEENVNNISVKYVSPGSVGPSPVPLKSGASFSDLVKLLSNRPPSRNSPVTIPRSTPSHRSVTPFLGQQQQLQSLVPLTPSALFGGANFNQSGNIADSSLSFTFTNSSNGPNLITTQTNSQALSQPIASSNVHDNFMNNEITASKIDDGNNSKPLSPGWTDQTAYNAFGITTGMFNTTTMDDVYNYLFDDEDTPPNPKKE

A word on the AC50: it is the midpoint of the concentration-response curve, whichever way the signal moves. For `CCCCCCCCCCCCc1ccc(O)cc1`, the compound was called inactive in [1], in [3], in [4], in assay [7], in assay [10] and in assay [13]. Further, the compound was called inactive in [14]. Moreover, the AC50 is 327 nM (active) and 57.8 nM (active) in assay [2]; 470 nM (active) in assay [5]; 526 nM (active) and 135 nM (active) in assay [6]; 274 nM (active) and 44 nM (active) in [8]; 377 nM (active) and 126 nM (active) in assay [9]; 546 nM (active) and 167 nM (active) in [11]. The AC50 in [12] was 610 nM (active) and 239 nM (active).
`O=C(O)/C=C/c1ccccc1`: the outcome in [2], in assay [6], in assay [7], in assay [9], in [11] and in assay [13] was inactive. In [14], the compound was called inactive. Further, the AC50 in [8] was 31.6 µM (active).
With `COc1ccc(-c2coc3cc(O)cc(O)c3c2=O)cc1`, the compound was classed as inactive in assay [1], in [17], in assay [13] and in [14]. Further, the AC50 in [2] is 1.27 µM (active) and 161 nM (active); in [3], 83.6 nM (active) and 65.3 nM (active); in assay [15], 1810 nM (active); in [5] it was 4.02 µM (active) and 458 nM (active); in assay [6], 1.24 µM (active) and 200 nM (active); in [7] it was 260 nM (active) and 38 nM (active). For the same compound, the AC50 in [16] was 10 µM (active) and 6.25 µM (active); in assay [8], 1.07 µM (active) and 98.3 nM (active); in assay [9], 2.28 µM (active) and 310 nM (active); in [11], 931 nM (active) and 276 nM (active); in [12], 501 nM (active) and 6.78 nM (active).
